# Measurements reported in ChEMBL document CHEMBL1157539, “Thousands of chemical starting points for antimalarial lead identification” (Nature, 2010).
# System: Plasmodium falciparum
# Experiment: GSK_TCMDC: Inhibition of Plasmodium falciparum 3D7 in whole red blood cells, using parasite LDH activity as an index of growth. Test compounds present at 2uM
# Format: functional
row,SMILES,Inhibition [%]
1,CN1CCCN(c2ccnc3cc4c(cc23)N(C(=O)c2ccc(Cl)c(Cl)c2)CC4)CC1.Cl,100
2,CC[C@H](NC(=O)c1c(CC2CCN(CC(C)=O)CC2)c(-c2ccccc2)nc2ccccc12)c1ccccc1,97
3,COC(=O)c1ccc(C(=O)NCCCCN2CCC(c3ccc4c(c3OC)CCCC4)CC2)cc1-c1ccc(C(F)(F)F)cc1,93
4,CCn1ccc2c(N3CCCCS3(=O)=O)cc(C(=O)N[C@@H](Cc3ccccc3)[C@H](O)CNC(C)(C)CCCC(C)C)cc21,96
5,O=C(NCCCCN1CCC(c2ccc(Br)cc2)CC1)c1ccc(NC(=O)c2ccc(Cl)cc2)cc1,100
6,C=CCc1cc(Cc2cnc(N)nc2N)c2ccc(C)nc2c1O,84
7,CC1(C)C(=O)Nc2ccccc2N1C(=O)CN1CCN(c2ccccc2O)CC1,92
8,CCCCCCCC1CC(CC(=O)Nc2ccnc3ccc(OC)cc23)CN1 (stereo not drawn),90
9,Cl.O=c1cc(NCCCCNCc2ccc(Br)c(Br)c2)[nH]c2ccccc12,98
10,CN(C)CCOc1cc(NC(=O)Nc2ccc(Oc3ccccc3)cc2)ccc1I.Cl,89
11,COc1ccc(CNCc2ccc(-c3cccc(-c4nc5ccccc5[nH]4)c3)cc2)cc1.O=C(O)C(F)(F)F,100
12,O=C(Nc1ccc(Cl)c(Cl)c1)Nc1ccccc1N1CCNCC1.O=C(O)C(F)(F)F,100
13,CN(C)CCCN1C(=O)c2[nH]nc(-c3ccc(Cl)cc3O)c2C1c1ccc(Cl)cc1 (stereo not drawn),99
14,NS(=O)(=O)c1cccc(Nc2nccc(-c3cnn4ncccc34)n2)c1,89
15,COc1ccc(-c2ccc(CNC(=O)c3ccc(C#N)cc3)c(F)c2)cc1CN1CCCN(C)CC1.O=C(O)C(F)(F)F,90
16,CC(C)(C)NS(=O)(=O)c1cc(C(=O)N2CCC(CCN3CCC(C(=O)c4ccc(F)cc4)CC3)(c3cccc(F)c3)CC2)c(Cl)cc1F,99
17,CN1CCCN(Cc2ccc(-c3ccc(NC(=O)c4ccc(C#N)cc4)cc3)cc2)CC1.O=C(O)C(F)(F)F,91
18,Cl.NC1=NC(CCc2ccccc2)N(c2ccc(Cl)cc2)C(N)=N1 (stereo not drawn),94
19,CC(C)C[C@H](NC(=O)c1ccc(OCCN2CCOCC2)cc1)C(=O)N[C@H](/C=N/N1CCN(C)C1=O)CCc1ccccc1,90
20,COCCNCc1ccc(-c2cccc(CNc3ccc(OC)cc3)c2)cc1.O=C(O)C(F)(F)F,94

row,SMILES,Inhibition [%]
1,CCCCCCc1c(C)nc2cc(OC)ccc2c1O,97
2,COc1cc2nc(NCc3nc4ccccc4[nH]3)nc(N)c2cc1OC.Cl,97
3,Cc1ccccc1CNc1ccc2nc(N)nc(N)c2c1,100
4,Cc1c(CNCCCNc2nc3ccccc3[nH]2)[nH]c2cc(Cl)cc(Cl)c12,100
5,O=C(Nc1cccc(Cl)c1)N[C@H]1CCN(Cc2ccc(OCCCN3CCCCC3)cc2)C1,99
6,CN(Cc1cc(C(F)(F)F)cc(C(F)(F)F)c1)C(=O)C(Cc1ccc(F)cc1)C1CCCNC1 (stereo not drawn),96
7,COc1cc(Cc2cnc(N)nc2N)cc(OCCCCC2SC(=O)NC2=O)c1Br (stereo not drawn),94
8,O=C1C(=Cc2c(O)ccc3ccccc23)SC(=NCc2ccccc2)N1Cc1ccccc1,98
9,O=C(Nc1ccc2nc3n(c(=O)c2c1)CCCCC3)C(=O)N1CCC(Cc2ccccc2)CC1,91
10,CN1CCCN(c2ccnc3cc4c(cc23)N(C(=O)c2ccc(C(F)(F)F)cc2)CC4)CC1.Cl,100
11,O=C(Nc1ccc(Br)cc1)Nc1ccc(Cn2ncc(N3CCCNCC3)c(Cl)c2=O)cc1.O=C(O)C(F)(F)F,87
12,COc1cc2nccc(Nc3ccc(Oc4ccccc4)cc3)c2cc1OC.Cl,100
13,O=C(Nc1cccc(-c2ccc(-c3nc4cc(C(F)(F)F)ccc4[nH]3)cc2)c1)c1cccnc1,100
14,Cc1ccc(NC(C)C(=O)Nc2ccccc2)cc1S(=O)(=O)N1CCCCCC1 (stereo not drawn),99
15,CCN(CC)Cc1ccc2c(=O)cc(CCc3cccc(F)c3F)n(CC(=O)N(Cc3ccc(-c4ccc(C(F)(F)F)cc4)cc3)C(C)C)c2c1.O=C(O)C(O)C(O)C(=O)O,100
16,O=C(Nc1cccc(C(F)(F)F)c1)NC1CCN(c2ccnc3cc(Cl)ccc23)CC1.O=C(O)C(F)(F)F,100
17,Cc1ccc(Cn2cnc3cc(C(=O)Nc4ccc(-c5cccc(CN(C)C)c5)cc4)ccc3c2=O)o1,99
18,COc1cc2nc(NCC3CCCCC3)nc(NCc3ccccc3)c2cc1OC,100
19,CNC(=O)c1ccccc1Nc1nc(Nc2ccc(N3CCN(C)CC3)nc2)ncc1C.Cl,92

# System: Plasmodium falciparum
# Experiment: GSK_TCMDC: Inhibition of Plasmodium falciparum Dd2 in whole red blood cells, using parasite LDH activity as an index of growth. Test compounds present at 2uM
# Format: functional
row,SMILES,Inhibition [%]
1,CN1CCCN(c2ccnc3cc4c(cc23)N(C(=O)c2ccc(Cl)c(Cl)c2)CC4)CC1.Cl,73
2,CC[C@H](NC(=O)c1c(CC2CCN(CC(C)=O)CC2)c(-c2ccccc2)nc2ccccc12)c1ccccc1,96
3,COC(=O)c1ccc(C(=O)NCCCCN2CCC(c3ccc4c(c3OC)CCCC4)CC2)cc1-c1ccc(C(F)(F)F)cc1,19
4,CCn1ccc2c(N3CCCCS3(=O)=O)cc(C(=O)N[C@@H](Cc3ccccc3)[C@H](O)CNC(C)(C)CCCC(C)C)cc21,98
5,O=C(NCCCCN1CCC(c2ccc(Br)cc2)CC1)c1ccc(NC(=O)c2ccc(Cl)cc2)cc1,86
6,C=CCc1cc(Cc2cnc(N)nc2N)c2ccc(C)nc2c1O,3
7,CC1(C)C(=O)Nc2ccccc2N1C(=O)CN1CCN(c2ccccc2O)CC1,72
8,CCCCCCCC1CC(CC(=O)Nc2ccnc3ccc(OC)cc23)CN1 (stereo not drawn),58
9,Cl.O=c1cc(NCCCCNCc2ccc(Br)c(Br)c2)[nH]c2ccccc12,14
10,CN(C)CCOc1cc(NC(=O)Nc2ccc(Oc3ccccc3)cc2)ccc1I.Cl,4
11,COc1ccc(CNCc2ccc(-c3cccc(-c4nc5ccccc5[nH]4)c3)cc2)cc1.O=C(O)C(F)(F)F,85
12,O=C(Nc1ccc(Cl)c(Cl)c1)Nc1ccccc1N1CCNCC1.O=C(O)C(F)(F)F,22
13,CN(C)CCCN1C(=O)c2[nH]nc(-c3ccc(Cl)cc3O)c2C1c1ccc(Cl)cc1 (stereo not drawn),15
14,NS(=O)(=O)c1cccc(Nc2nccc(-c3cnn4ncccc34)n2)c1,89
15,COc1ccc(-c2ccc(CNC(=O)c3ccc(C#N)cc3)c(F)c2)cc1CN1CCCN(C)CC1.O=C(O)C(F)(F)F,1
16,CC(C)(C)NS(=O)(=O)c1cc(C(=O)N2CCC(CCN3CCC(C(=O)c4ccc(F)cc4)CC3)(c3cccc(F)c3)CC2)c(Cl)cc1F,99
17,CN1CCCN(Cc2ccc(-c3ccc(NC(=O)c4ccc(C#N)cc4)cc3)cc2)CC1.O=C(O)C(F)(F)F,28
18,Cl.NC1=NC(CCc2ccccc2)N(c2ccc(Cl)cc2)C(N)=N1 (stereo not drawn),20
19,CC(C)C[C@H](NC(=O)c1ccc(OCCN2CCOCC2)cc1)C(=O)N[C@H](/C=N/N1CCN(C)C1=O)CCc1ccccc1,65
20,COCCNCc1ccc(-c2cccc(CNc3ccc(OC)cc3)c2)cc1.O=C(O)C(F)(F)F,2

row,SMILES,Inhibition [%]
1,CCCCCCc1c(C)nc2cc(OC)ccc2c1O,97
2,COc1cc2nc(NCc3nc4ccccc4[nH]3)nc(N)c2cc1OC.Cl,10
3,Cc1ccccc1CNc1ccc2nc(N)nc(N)c2c1,90
4,Cc1c(CNCCCNc2nc3ccccc3[nH]2)[nH]c2cc(Cl)cc(Cl)c12,0
5,O=C(Nc1cccc(Cl)c1)N[C@H]1CCN(Cc2ccc(OCCCN3CCCCC3)cc2)C1,0
6,CN(Cc1cc(C(F)(F)F)cc(C(F)(F)F)c1)C(=O)C(Cc1ccc(F)cc1)C1CCCNC1 (stereo not drawn),89
7,COc1cc(Cc2cnc(N)nc2N)cc(OCCCCC2SC(=O)NC2=O)c1Br (stereo not drawn),0
8,O=C1C(=Cc2c(O)ccc3ccccc23)SC(=NCc2ccccc2)N1Cc1ccccc1,98
9,O=C(Nc1ccc2nc3n(c(=O)c2c1)CCCCC3)C(=O)N1CCC(Cc2ccccc2)CC1,70
10,CN1CCCN(c2ccnc3cc4c(cc23)N(C(=O)c2ccc(C(F)(F)F)cc2)CC4)CC1.Cl,63
11,O=C(Nc1ccc(Br)cc1)Nc1ccc(Cn2ncc(N3CCCNCC3)c(Cl)c2=O)cc1.O=C(O)C(F)(F)F,15
12,COc1cc2nccc(Nc3ccc(Oc4ccccc4)cc3)c2cc1OC.Cl,99
13,O=C(Nc1cccc(-c2ccc(-c3nc4cc(C(F)(F)F)ccc4[nH]3)cc2)c1)c1cccnc1,97
14,Cc1ccc(NC(C)C(=O)Nc2ccccc2)cc1S(=O)(=O)N1CCCCCC1 (stereo not drawn),97
15,CCN(CC)Cc1ccc2c(=O)cc(CCc3cccc(F)c3F)n(CC(=O)N(Cc3ccc(-c4ccc(C(F)(F)F)cc4)cc3)C(C)C)c2c1.O=C(O)C(O)C(O)C(=O)O,63
16,O=C(Nc1cccc(C(F)(F)F)c1)NC1CCN(c2ccnc3cc(Cl)ccc23)CC1.O=C(O)C(F)(F)F,47
17,Cc1ccc(Cn2cnc3cc(C(=O)Nc4ccc(-c5cccc(CN(C)C)c5)cc4)ccc3c2=O)o1,39
18,COc1cc2nc(NCC3CCCCC3)nc(NCc3ccccc3)c2cc1OC,100
19,CNC(=O)c1ccccc1Nc1nc(Nc2ccc(N3CCN(C)CC3)nc2)ncc1C.Cl,50
